40 compounds from PubChem BioAssay (NCI) can be followed below.

About 83,000 compounds went through this panel and 20% of them were active in at least one assay; those are over-represented in the sample as a whole.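 Compound tested at a single concentration for 48 hours in 96-well plates; a percent growth value below 10 was scored as active.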 Unmarked numbers belong to inactive results. Calls of active or inactive are those of the source.

The test system of the assay is HL-60(TB) leukemia. As to the kind of experiment: NCI-60 one-dose screen, 48 h (100 = growth as untreated, 0 = no growth, -100 = all killed). The conditions noted are these: 10 µM unless noted.
As to `C=C1CCC2C3(C)COC(c4cccs4)OC3CCC2(C)C1CC(Sc1ccccc1)C1=CCOC1=O` (stereo not given), the growth is 19.4%. The figure for `CN(C)CCn1c2ccccc2c2nc3ccc([N+](=O)[O-])cc3nc21` is 5.67% (active); for `Cc1ccc(C2=NN(c3nc(-c4cc5ccccc5oc4=O)cs3)C(c3ccc(C)cc3)C2)cc1` (stereo not given) it is 91%; for `C[C@@H]1CN(c2ccc3ncc(C#Cc4cncc(C(=O)Nc5ccc(CN6CCN(C)CC6)c(C(F)(F)F)c5)c4)n3n2)C[C@@H](C)O1` it is -53.6% (active). In the case of `COc1cc(OC(F)(F)F)ccc1C(=O)Nc1sc2c(c1C#N)CCC(=O)C2`, the growth is 38%.

Regarding `N#Cc1c(-c2cccc3ccccc23)cc(-c2cccc(OCC(=O)O)c2)[nH]c1=O`, the growth is 82.2%.

For `Cc1cccc(NC(=O)[C@]23CCC(C)(C)CC2C2=CCC4[C@@]5(C)C[C@@H](O)[C@H](O)[C@@](C)(CO)C5CC[C@@]4(C)[C@]2(C)CC3)c1` (stereo not given in full), the growth was -14.4% (active). The figure for `CCC(C)(C)c1ccc(OCCCCCCN2CCN(c3ccncc3)CC2)cc1` is -62.2% (active); for `COc1ccc(Cc2nn(CC(=O)N/N=C/c3ccc(Br)cc3)c(=O)c3c(C)noc23)cc1` it is 91.2%; for `CN1CCN(/C(=N\c2sc(-c3ccccc3)nc2-c2ccccc2)c2ccccc2)CC1` it is 62.9%.

As for `O=C(Nc1cccc(-n2cnc3cc(-c4ccc(O)cc4)ccc32)c1)C1CC1`, the growth was -16.7% (active). In the case of `Cc1cc(C)c2[nH]c(=O)c(C(c3nnnn3Cc3ccc4c(c3)OCO4)N3CCN(C)CC3)cc2c1` (stereo not given), the growth is 129%.

On to `O=C(O)CCCCCCCCCCN1C(=O)/C(=C/c2cnc(-c3ccc(Cl)cc3)s2)SC1=S`, for which the growth was 33.7%. The figure for `CCOC(=O)c1ccc(Nc2nc(NN)nc(-c3ccc(F)cc3)c2C#N)cc1` is 88%. The figure for `CC(=O)c1c(N)c(C#N)cn1-c1ccc(Cl)cc1Cl` is 102%. With `Cc1nc(N)ncc1-c1ccc2ncnc(N3CCc4cc(F)c(Cl)cc43)c2c1`, the growth was 46.6%.

Consider `COc1cc2c(c(OC)c1OC)C(=O)CC(c1cccc(NC(=O)c3cccc([N+](=O)[O-])c3)c1)O2` (stereo not given), for which the growth is 26.1%. Consider `CCCCOc1ccc(NC(=O)c2sc3nc(C)ccc3c2N)cc1`, for which the growth is 46.8%. The figure for `N/C(=N\N=C\c1ccc([N+](=O)[O-])cc1)c1c(N)nc(=S)[nH]c1-c1ccc(Cl)cc1Cl` is 103%. `CN(C)c1nc(NCCNS(=O)(=O)c2ccc(C3=Nc4c(N)nc(N)nc4NC(c4ccc(F)cc4)C3)cc2)nc(Nc2ccc(F)cc2)n1` (stereo not given): the growth is -25.1% (active). The figure for `Cc1ccc(Cc2cnc(NC(=O)c3ccc(/C=C4\SC(=S)N(C)C4=O)cc3)s2)cc1` is 18%; for `CC(C)Sc1nc(NCCc2c[nH]c3ccccc23)c(C#N)c(-c2ccccc2)n1` it is 19.3%. The value for `COc1ccc2nc(Cl)c(-c3cc(-c4ccccc4)nc(=S)[nH]3)cc2c1` was 19.6%; that for `Nc1nc(Nc2ccc(Cl)cc2)nn1Cc1cccc(Br)c1` was 34.5%. Regarding `Cc1cccc(NC(=O)CSc2nc3ccc(F)cc3c(=O)n2-c2ccc(Cl)cc2)c1C`, the growth was 96.4%.

On to `CN(C)CCCNC(=O)c1cc(NC(=O)c2cc(NC(=O)c3ccc(/C=C/c4ccccc4)cc3)cn2C)cn1C`, for which the growth is -37.7% (active). `CCCCSc1nc(Nc2ccc(/C(C)=N/NC(N)=S)cc2)c(C#N)c(-c2ccc(OC)cc2)n1`: the growth is 92.2%. For the compound `O=C1NC(=NC2CCCCCC2)N/C1=C\c1ccc2ncoc2c1`, the growth is 30.1%.

With `COc1ccccc1-n1cc(C#N)c(N)c1C(=O)c1ccc(Cl)cc1Cl`, the growth was 1.26% (active). Consider `Cc1nn(-c2ccccc2)c2nc(C)n(CC(=O)N/N=C/c3cccc([N+](=O)[O-])c3)c(=O)c12`, for which the growth is 99%. The value for `O=C(c1ccc(Cl)cc1)C1[C@H](c2ccccc2Br)[C@@H](c2ccccc2)NC12C(=O)Nc1ccc(Br)cc12` (stereo not given in full) was -6.61% (active); that for `COc1cc(CNC(=O)/C=C/c2ccc3c(c2)OCO3)ccc1OCc1cn(-c2ccc([N+](=O)[O-])cc2)nn1` was 97%. For `O=C(CSc1ccc(-c2ccc(Cl)cc2)nn1)Nc1ccc(Cl)c(C(F)(F)F)c1`, the growth was 32.7%. The figure for `Cc1cc2nc3c4ccccc4n(CCCN(C)C)c3nc2cc1C` is -40.5% (active); for `NNc1ncnc2sc3c(c12)CCN(Cc1ccccc1)C3` it is 18.8%. As for `CC(C)(C)c1cc(-c2cc(-c3ccccc3)[nH]c(=O)c2C#N)cc(C(C)(C)C)c1`, the growth is 82.3%. The value for `O=C(NN1C(=O)/C(=C/C=C/c2ccc([N+](=O)[O-])o2)SC1=S)c1ccc(O)cc1` was -41.8% (active). `CCOP(=O)(OCC)O[C@H]1CC[C@]2(C)[C@H]3CC[C@@H]4[C@@H]([C@](C)(O)CCC=C(C)C)CC[C@@]4(C)[C@]3(C)CC[C@H]2C1(C)C`: the growth was 0.463% (active). With `O=C(CSc1nnc(-c2ccc(-c3nc4ccc(Cl)cc4[nH]3)cc2)o1)Nc1ccc(Br)cc1`, the growth is 29.7%. Regarding `Cc1nn(-c2ccccc2)c2nc(C)n(CC(=O)N/N=C/c3ccccc3O)c(=O)c12`, the growth is 7.2% (active).
